Screens from PubChem BioAssay.
FAS TE block = inhibitors of human fatty acid synthase thioesterase domain; inhibition, % at 15 µM; actives 0.67% (n = 360,000); P49327; recombinant FAS-TE, OMFH fluorogenic substrate, fluorescence endpoint; AID 602261;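 active means compounds whose normalised, plate-corrected inhibition of enzyme fluorescence in the single-dose primary screen is 50% or more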;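 further: 0% = DMSO with enzyme and 100% = substrate without enzyme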
MPTP block = blocks calcium-induced mitochondrial swelling | inhibition, % at 10 µM | actives 1.4% (n = 360,000) | isolated mouse mitochondria, Ca2+ swelling absorbance, 30 min;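 active means inhibition of 50% or more, scaled per plate between neutral and stimulator controls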;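 further: 0% = DMSO wells given calcium and 100% = 1 mM EGTA wells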
GRIN3A LBD mod = NR3A (human) ligand-binding domain modulation; NR3A LBD differential scanning fluorimetry, Tm shift; 0% = protein alone, 100% = glycine-bound protein; Tm shift relative to glycine control, % at 25 µM; actives 2.5% (n = 340,000); AID 1259313;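 active means melting temperature shift of at least 10% of the positive control shift, at one fixed dose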
Myeloid diff MLP = compounds promoting myeloid differentiation; ER-HoxA9 myeloid progenitors, lysozyme-GFP differentiation, flow cytometry; calls only at 10 µM; actives 1% (n = 360,000);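 active means normalized GFP-positive differentiation at or above the plate's own cutoff, the solvent-only control mean plus 3 SD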;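 further: cells exposed to compound for four days before flow analysis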
rCAG RNA binder = molecules binding r(CAG) RNA repeats; r(CAG) RNA repeat, TO-PRO-1 dye displacement fluorescence; inhibition, % at 3 µM; actives 1.3% (n = 370,000);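 active means inhibition above the plate cutoff, the mean of all test compounds on that plate plus 3 SD, cut at about 35% in these data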;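 further: 0% = DMSO alone and 100% = 100 µM mitoxantrone as full dye displacement; higher means more dye released from RNA so lower well fluorescence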
Myeloid diff = compounds promoting myeloid differentiation. shares compounds with Myeloid diff MLP. ER-HoxA9 myeloid progenitors, GFP/Mac1 double-positive flow. calls only. actives 2% (n = 2,300). AID 651706;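 active means share of green or green-and-red cells above 9 and 9% in run 1 or 4 and 3% in run 2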
GFP autofluor = flagged as fluorescent in myeloid differentiation counter-screen | fluorescence response, % (concentration not given with the values) | shares compounds with Myeloid diff MLP | AID 651707 | ER-HoxA9 myeloid progenitors, no estrogen, GFP autofluorescence flow cytometry; vehicle wells 0%, positive control 100% | actives 7.4% (n = 2,300);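 active means over 5% cells positive for green fluorescent reporter, or over 2% positive for both it and APC stain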;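 further: range taken on the double positive population between DMSO and positive control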
Numbers without * were called inactive; i = inactive; . = not tested or not shown; + = active, no number. Hits are enriched below; roughly 5.7% of the tested compounds scored in any of these assays.

SMILES | FAS TE block | MPTP block | GRIN3A LBD mod | Myeloid diff MLP | rCAG RNA binder | Myeloid diff | GFP autofluor
CCCOc1ccc(Cc2nn3c(=O)/c(=C/c4ccco4)sc3nc2=O)cc1 | 2 | 1 | -1 | i | 30 | i | 0
O=C(OC(C(=O)NCc1ccccc1)c1ccccc1F)c1ccco1 (centres undefined) | -2 | -2 | -1 | i | 2 | . | .
COc1cccc(/C=C2\SC(=S)N(CC3CCCO3)C2=O)c1 (centres undefined) | 17 | -1 | 7 | i | 1 | . | .
CCCCNC(=O)C[C@H]1C[C@@]2(C(=O)OC)C(=C[C@H](C3CCCC3)O[C@@H]2C)N(CCc2ccc(OC)c(OC)c2)C1=O | . | . | . | . | 3 | . | .
CCCN1C(=O)/C(=C\C=C2/Sc3ccccc3N2CCO)SC1=S | 0 | 20 | 0 | + | -1 | i | 6.5*
Cc1cc(O)cc(=O)n1-c1ccc(Cl)c(C(F)(F)F)c1 | . | . | . | . | 3 | . | .
Cc1cc(C(=O)O)ccc1-c1ccc(/C=C2\SC(=O)N(CC(=O)Nc3ccc4c(c3)OCO4)C2=O)o1 | -35 | 1 | . | i | 11 | . | .
CCN1CCN(C(=O)c2cc(S(=O)(=O)Nc3ccc(S(C)(=O)=O)cc3)ccc2Cl)CC1 | -4 | 1 | 0 | i | 4 | . | .
O=C(O)C1CC=CCC1C(=O)Nc1ccc2c(c1)CCC2 (centres undefined) | -5 | -1 | -3 | i | -2 | . | .
Cc1ccc2c(c1)-c1c(cnn1CC(=O)Nc1ccccc1N1CCN(C)CC1)CO2 | -8 | 19 | -3 | i | -1 | i | 0
Cc1ccsc1CN(C)C(=O)CN1C(=O)NC2(CCCc3ccccc32)C1=O (centres undefined) | -5 | -1 | 2 | i | 0 | . | .
COc1ccc(CNC(=O)N(C)C[C@@H]2OCc3ccccc3-c3c(n(C)c4ccccc34)C(=O)N([C@@H](C)CO)C[C@@H]2C)cc1 | . | . | . | . | 6 | . | .
Nc1nc2ncccn2c1-c1ccc(C(F)(F)F)cc1 | . | -3 | . | i | 2 | . | .
Cc1cc(C)cc(C(=O)OCCN(C)C2CN(Cc3cn(Cc4ccccc4F)nn3)S(=O)(=O)C2)c1 (centres undefined) | . | . | . | . | -1 | . | .
COc1ccc(Cn2c(=N)c(C(=O)NCC3CCCO3)cc3c(=O)n4ccccc4nc32)cc1 (centres undefined) | 1 | -1 | -2 | i | -1 | i | 0
Cc1ccccc1CN(c1ccc(C(=O)Nc2ccccc2C(=O)NCc2ccco2)cc1)S(C)(=O)=O | 34 | -2 | 2 | i | 8 | i | 0
COc1cccc(NC(=S)Nc2ccc(F)cc2)c1 | -2 | 1 | -15 | i | -2 | . | .
Nc1nc2c(s1)CCCCCCCCCC2 | -10 | 3 | 0 | i | -5 | . | .
CCN1C(=S)SC(=O)C1=C1C=C(C)N(CCO)C(C)=C1 | -2 | 0 | -1 | i | 0 | i | 0
O=C(N/N=C/C(Cl)=C/c1ccc([N+](=O)[O-])cc1)C(=O)Nc1ccc(C(=O)O)cc1 | 6 | 2 | 1 | i | -1 | . | .
O=c1[nH]c(SCc2nc3c(cnn3-c3ccccc3)c(=O)[nH]2)nc2ccccc12 | -12 | 1 | -6 | + | 6 | i | 3
CC(=O)c1c(C)[nH]c(-c2ccccc2)nc1=S | -8 | 0 | 4 | i | -1 | i | 1
CCC(C)c1c(O)nc(SCC(=O)N2CCOCC2)[nH]c1=O (centres undefined) | -6 | 0 | -2 | i | -5 | i | 0
CCOC1=C2[C@H](c3ccccc3)N(S(=O)(=O)c3ccc(C)cc3)[C@H](C(C)C)[C@H]2C(C#N)(C#N)C(C#N)(C#N)C1 | . | . | . | . | 26 | . | .
C=CCc1cccc(/C=N/NC(=O)CNc2ccccc2)c1O | 19 | 1 | 6 | i | 8 | . | .
SMILES | FAS TE block | MPTP block | GRIN3A LBD mod | Myeloid diff MLP | rCAG RNA binder | Myeloid diff | GFP autofluor
O=C(N[C@H](C(=O)N1CCC[C@H]1C(=O)NCCc1ccccc1Cl)c1ccccc1)c1ccco1 | . | . | . | . | -1 | . | .
O=c1/c(=C\c2cccnc2)sc2nc3ccccc3n12 | -10 | 0 | -1 | i | . | . | .
Cc1nc(SCC(=O)c2cc3ccccc3oc2=O)c(C#N)c(-c2ccccc2)c1C(=O)Nc1ccccc1 | -6 | 3 | 0 | i | 17 | i | 0
O=C(Nc1ccccn1)Nc1ccccc1Cl | 0 | 0 | 0 | i | -4 | . | .
COC(=O)C1=C(C)N(C)C(=NCc2cccc(C(F)(F)F)c2)NC1c1ccc(C(F)(F)F)cc1 (centres undefined) | . | . | . | . | 6 | . | .
O=C(O)c1ccc(-c2ccc(/C=c3/sc4nc5ccccc5n4c3=O)o2)cc1Cl | -2 | 1 | 8 | i | 29 | i | 0
c1ccc(Cn2c(CSc3nnnn3-c3ccccc3)nc3ccccc32)cc1 | 18 | 2 | 8 | i | -2 | i | 0
C=CCN1C(=O)C2(NNc3ccccc3O2)c2ccccc21 (centres undefined) | 2 | 2 | 2 | i | 10 | i | 95*
CC1CC(C)CN(CCCNC(=O)C2CCC(=O)N2C2CCCC2)C1 (centres undefined) | -8 | 0 | -9 | i | -4 | i | 0
CON1C(=O)C(=O)N(OC)C(C)(C)C1C (centres undefined) | -6 | 0 | 2 | i | -5 | i | 0
COc1ccccc1-c1c(-c2ccc(OCC(=O)NN)cc2O)n[nH]c1C(F)(F)F | -12 | 0 | -2 | i | 9 | . | .
O=C(Nc1ccon1)C1CCN(S(=O)(=O)c2cccs2)CC1 | -1 | -2 | -2 | i | 5 | i | 1
Cc1cc(C=O)sc1[B-](F)(F)F | -6 | 0 | -2 | i | 2 | . | .
FC(F)(F)c1cc(Cl)c2nc(-c3ccccc3)c(Cc3ccccc3)n2c1 | -6 | 2 | . | i | 13 | . | .
O=C1S/C(=C/c2ccc(N3CCOCC3)o2)C(=O)N1Cc1ccc(F)cc1 | -57 | 3 | -16 | i | 2 | i | 31*
Cc1cc(C(=O)Nc2nccs2)c2cc(F)ccc2n1 | 1 | 1 | 1 | i | -4 | i | 0
CC[N+](C)(CC)CCC(c1ccccc1)C1CCCCC1 (centres undefined) | -7 | 2 | 2 | i | -5 | i | 0
CCOC(=O)c1ccc(NC(=O)C2CCN(C(=O)c3ccc(OC)c(OC)c3)CC2)cc1 | -4 | 10 | -1 | i | 0 | i | 0
O=C(CSc1nnc(-c2cccnc2)n1-c1ccccc1)Nc1ccc2c(c1)OCCO2 | . | . | . | . | 0 | . | .
Cc1cc(C)cc(NC(=O)CCN2CCCC2)c1 | -6 | 0 | 0 | + | 2 | i | 0
